Several values for one entry are separate records, joined by “and”; a condition that tells them apart may be missing. Equal values may be shown once. Among all 5,500 compounds or so, about 2,000 (36%) were called active. Not shown: some 18% with an inconclusive outcome. Rule as the data show it: active = normalized growth mostly below about 0.91 (no sharp cut-off); inconclusive = no clear call, values can overlap the other calls; inactive = mostly above about 0.92. The list shows a part of the results.
Assay: chemical genetic growth profiling, strain panel (AID 1159580);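 also: tested at 20 µM; growth read once vehicle control cultures reached saturation at 30 °C; 1 = growth at the plate median or of vehicle wells; lower values mean less growth of the strain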
Details: S. cerevisiae deletion strains, growth OD

Measured: normalized growth

C[C@]12CCC(=O)C=C1C=CC1C2CC[C@@]2(C)C1CC[C@@]21CCC(=O)O1 (stereo partly specified)
inactive: locus YAL013W, strain DEP1, stronger effect = lower value 0.956 | locus YAL021C, strain ccr4, stronger effect = lower value 0.971 | locus YAL026C, strain drs2, stronger effect = lower value 0.97 | locus YAL030W, strain snc1, stronger effect = lower value 0.974 | locus YBL061C, strain skt5, stronger effect = lower value 0.977 | locus YBR009C, strain hhf1, stronger effect = lower value 0.962 | locus YBR021W, strain FUR4, stronger effect = lower value 1 | locus YBR023C, strain chs3, stronger effect = lower value 0.979 | locus YBR171W, strain sec66, stronger effect = lower value 0.966 | locus YBR229C, strain ROT2, stronger effect = lower value 0.979 | locus YBR231C, strain swc5, stronger effect = lower value 0.989 | locus YBR279W, strain paf1, stronger effect = lower value 0.983 | locus YCL011C, strain gbp2, stronger effect = lower value 0.968 | locus YCL016C, strain dcc1, stronger effect = lower value 0.976 | locus YCL029C, strain bik1, stronger effect = lower value 0.949 | locus YCL061C, strain MRC1, stronger effect = lower value 0.954 | locus YCL069W, strain vba3, stronger effect = lower value 0.974 | locus YCR088W, strain abp1, stronger effect = lower value 0.974 | locus YDL005C, strain med2, stronger effect = lower value 0.98 | locus YDL035C, strain GPR1, stronger effect = lower value 0.962 | locus YDL040C, strain nat1, stronger effect = lower value 0.977 | locus YDL074C, strain BRE1, stronger effect = lower value 0.872 | locus YDL185W, strain tfp1, stronger effect = lower value 0.967 | locus YDR001C, strain nth1, stronger effect = lower value 0.952 | locus YDR069C, strain doa4, stronger effect = lower value 0.984 | locus YDR101C, strain arx1, stronger effect = lower value 0.955 | locus YDR150W, strain NUM1, stronger effect = lower value 0.985 | locus YDR159W, strain sac3, stronger effect = lower value 0.901 | locus YDR195W, strain ref2 1.12 | locus YDR297W, strain sur2, stronger effect = lower value 0.981 | locus YDR318W, strain mcm21, stronger effect = lower value 0.956 | locus YDR334W, strain swr1, stronger effect = lower value 0.977 | locus YDR335W, strain msn5, stronger effect = lower value 0.976 | locus YDR388W, stronger effect = lower value 0.969 | locus YEL003W, strain gim4, stronger effect = lower value 0.962 | locus YEL037C, strain rad23, stronger effect = lower value 0.971 | locus YEL061C, strain CIN8 (second series), stronger effect = lower value 0.967 | locus YEL061C, strain CIN8, stronger effect = lower value 0.978 | locus YER015W, strain faa2, stronger effect = lower value 0.979 | locus YER016W, strain bim1, stronger effect = lower value 0.975 | locus YER110C, stronger effect = lower value 0.965 | locus YER111C, strain swi4, stronger effect = lower value 0.962 | locus YER155C, strain BEM2 (second series), stronger effect = lower value 0.988 | locus YER155C, strain BEM2, stronger effect = lower value 0.996 | locus YER167W, strain BCK2, stronger effect = lower value 0.956 | locus YFR010W, strain ubp6, stronger effect = lower value 0.986 | locus YGL078C, strain dbp3, stronger effect = lower value 0.985 | locus YGL167C, strain pmr1, stronger effect = lower value 0.968 | locus YGL173C, strain kem1, stronger effect = lower value 0.953 | locus YGL227W, strain vid30, stronger effect = lower value 0.988 | locus YGL240W, strain doc1, stronger effect = lower value 0.992 | locus YGL248W, strain PDE1, stronger effect = lower value 0.919 | locus YGL253W, strain hxk2, stronger effect = lower value 0.947 | locus YGR135W, strain pre9, stronger effect = lower value 0.936 | locus YGR252W, strain gcn5, stronger effect = lower value 0.969 | locus YHR013C, strain ard1, stronger effect = lower value 0.901 | locus YHR027C, strain rpn1, stronger effect = lower value 0.982 | locus YHR030C, strain SLT2, stronger effect = lower value 0.948 and 0.967 | locus YHR079C, strain IRE1 (second series), stronger effect = lower value 0.971 | locus YHR079C, strain IRE1, stronger effect = lower value 0.98 | locus YHR094C, strain hxt1, stronger effect = lower value 0.974 | locus YHR129C, strain ARP1, stronger effect = lower value 0.939 | locus YHR142W, strain chs7, stronger effect = lower value 0.922 | locus YHR200W, strain rpn10, stronger effect = lower value 0.984 | locus YIL066C, strain RNR3, stronger effect = lower value 0.95 | locus YIL073C, strain SPO22, stronger effect = lower value 0.948 | locus YIL125W, strain kgd1, stronger effect = lower value 0.979 | locus YIR030C, strain dcg1, stronger effect = lower value 0.979 | locus YJL092W, strain hpr5, stronger effect = lower value 0.963 | locus YJL095W, strain BCK1 (second series), stronger effect = lower value 0.984 | locus YJL095W, strain BCK1, stronger effect = lower value 0.807 and 0.975 | locus YJL115W, strain asf1, stronger effect = lower value 0.971 | locus YJL129C, strain trk1, stronger effect = lower value 0.95 | locus YJL134W, strain LCB3, stronger effect = lower value 0.982 | locus YJL154C, strain vps35, stronger effect = lower value 0.979 | locus YJL164C, strain tpk1, stronger effect = lower value 0.946 | locus YJL166W, strain qcr8, stronger effect = lower value 0.993 | locus YJL168C, strain set2, stronger effect = lower value 0.969 | locus YJL187C, strain SWE1 (second series), stronger effect = lower value 0.931 | locus YJL187C, strain SWE1, stronger effect = lower value 0.973 | locus YJR043C, strain POL32, stronger effect = lower value 1.06 | locus YJR066W, strain TOR1, stronger effect = lower value 0.951 | locus YKL009W, strain mrt4, stronger effect = lower value 0.948 | locus YKL068W, stronger effect = lower value 0.966 | locus YKL085W, strain MDH1 (second series), stronger effect = lower value 0.971 | locus YKL085W, strain MDH1, stronger effect = lower value 0.971 | locus YKL160W, strain elf1, stronger effect = lower value 0.982 | locus YKR026C, strain gcn3, stronger effect = lower value 0.98 | locus YKR091W, strain srl3, stronger effect = lower value 0.969 | locus YLL001W, strain dnm1, stronger effect = lower value 0.983 | locus YLL026W, stronger effect = lower value 0.989 | locus YLL041C, strain sdh2, stronger effect = lower value 0.983 | locus YLR027C, strain aat2, stronger effect = lower value 0.994 | locus YLR058C, strain SHM2, stronger effect = lower value 0.959 | locus YLR102C, strain apc9, stronger effect = lower value 0.973 | locus YLR113W, strain HOG1, stronger effect = lower value 0.934 | locus YLR221C, strain rsa3, stronger effect = lower value 0.956 | locus YLR258W, strain gsy2, stronger effect = lower value 0.964 | locus YLR268W, strain sec22, stronger effect = lower value 0.914 | locus YLR320W, strain mms22, stronger effect = lower value 0.9 | locus YLR330W, strain CHS5, stronger effect = lower value 0.938 | locus YLR342W, strain FKS1, stronger effect = lower value 0.961 | locus YLR357W, strain rsc2, stronger effect = lower value 1.01 | locus YLR370C, strain arc18, stronger effect = lower value 0.969 | locus YLR371W, strain rom2, stronger effect = lower value 0.975 | locus YLR384C, strain iki3, stronger effect = lower value 0.993 | locus YML016C, strain PPZ1, stronger effect = lower value 0.973 | locus YML032C, strain rad52, stronger effect = lower value 0.971 | locus YML120C, strain ndi1, stronger effect = lower value 0.971 | locus YML124C, strain tub3, stronger effect = lower value 0.986 | locus YMR058W, strain fet3, stronger effect = lower value 0.964 | locus YMR078C, strain ctf18, stronger effect = lower value 0.973 | locus YMR125W, strain sto1, stronger effect = lower value 0.985 | locus YMR129W, stronger effect = lower value 0.973 | locus YMR205C, strain PFK2, stronger effect = lower value 0.938 | locus YMR223W, strain ubp8, stronger effect = lower value 0.941 | locus YMR231W, strain pep5, stronger effect = lower value 0.99 | locus YNL067W, strain RPL9B, stronger effect = lower value 0.937 | locus YNL071W, strain lat1, stronger effect = lower value 0.927 | locus YNL128W, strain TEP1, stronger effect = lower value 0.965 | locus YNL153C, strain GIM3, stronger effect = lower value 0.953 | locus YNL183C, strain NPR1, stronger effect = lower value 0.928 | locus YNL209W, strain ssb2, stronger effect = lower value 0.985 | locus YNL233W, strain BNI4, stronger effect = lower value 0.923 | locus YNL248C, strain rpa49, stronger effect = lower value 0.912 | locus YNL250W, strain rad50, stronger effect = lower value 0.981 | locus YNL271C, strain bni1, stronger effect = lower value 0.968 | locus YNL298W, strain CLA4, stronger effect = lower value 0.955 | locus YNL322C, strain KRE1 (second series), stronger effect = lower value 0.991 | locus YNL322C, strain KRE1, stronger effect = lower value 0.997 | locus YNR049C, strain mso1, stronger effect = lower value 0.947 | locus YOL012C, strain htz1 0.991 | locus YOL147C, strain pex11, stronger effect = lower value 0.971 | locus YOR001W, strain rrp6, stronger effect = lower value 1 | locus YOR061W, strain CKA2, stronger effect = lower value 0.958 | locus YOR069W, strain VPS5, stronger effect = lower value 0.975 | locus YOR070C, strain gyp1, stronger effect = lower value 0.969 | locus YOR080W, strain dia2, stronger effect = lower value 0.979 | locus YOR083W, strain WHI5, stronger effect = lower value 0.975 | locus YOR106W, strain vam3, stronger effect = lower value 0.961 | locus YOR136W, strain idh2, stronger effect = lower value 0.963 | locus YOR144C, strain elg1, stronger effect = lower value 0.976 | locus YOR231W, strain MKK1, stronger effect = lower value 0.97 | locus YOR265W, strain rbl2, stronger effect = lower value 0.983 | locus YOR290C, strain snf2, stronger effect = lower value 0.947 | locus YOR316C, strain cot1, stronger effect = lower value 0.968 | locus YPL051W, strain arl3, stronger effect = lower value 0.969 | locus YPL055C, strain LGE1, stronger effect = lower value 0.909 | locus YPL078C, strain atp4, stronger effect = lower value 0.975 | locus YPL106C, strain sse1, stronger effect = lower value 0.994 | locus YPL240C, strain hsp82, stronger effect = lower value 0.998 | locus YPL241C, strain CIN2, stronger effect = lower value 0.991 | locus YPL256C, strain CLN2, stronger effect = lower value 0.946 | locus YPR119W, strain clb2, stronger effect = lower value 0.981 | locus YPR141C, strain kar3, stronger effect = lower value 0.947 | locus YPR167C, strain met16, stronger effect = lower value 0.967 | strain wtn01, stronger effect = lower value 0.902
active: locus YDL101C, strain DUN1, stronger effect = lower value 0.877 | locus YDL192W, strain arf1, stronger effect = lower value 0.866 | locus YDR137W, strain rgp1, stronger effect = lower value 0.75 | locus YDR162C, strain NBP2, stronger effect = lower value 0.584 | locus YDR392W, strain spt3, stronger effect = lower value 0.662 | locus YDR502C, strain sam2, stronger effect = lower value 0.914 | locus YGL086W, strain mad1, stronger effect = lower value 0.917 | locus YKR001C, strain vps1, stronger effect = lower value 0.788 | locus YLR039C, strain RIC1, stronger effect = lower value 0.588 | locus YLR262C, strain YPT6 (second series), stronger effect = lower value 0.792 | locus YLR262C, strain YPT6, stronger effect = lower value 0.525 | locus YLR342W, strain FKS1 (second series), stronger effect = lower value 0.785 | locus YLR418C, strain cdc73, stronger effect = lower value 0.702 | locus YMR307W, strain GAS1, stronger effect = lower value 0.597 | locus YNL307C, strain MCK1, stronger effect = lower value 0.831 | locus YNR052C, strain pop2, stronger effect = lower value 0.906 | locus YOR184W, strain ser1, stronger effect = lower value 0.724 | locus YOR270C, strain vph1, stronger effect = lower value 0.771 | locus YPR163C, strain tif3, stronger effect = lower value 0.867

From PubChem BioAssay AID1159580 (chemical genetic matrix, 2015)
